# Measured values reported in the supplement of paper PMC8728848.
# The entries come from a sample that favours the strongest signals as a whole.
# How the values were obtained:
# Assay in all cases: glycan array binding signal (z-score within array); higher = stronger binding
# Details in all cases: glycan notation: IUPAC condensed, linker removed
# [1] = target: Fuc(a1-2)Gal(b1-3)GalNAc(b1-3)Gal
# Outline: (§1)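 Glycan array data were curated from 3228 arrays in the Consortium for Functional Glycomics database and kept only where the protein sequence was available. Glycan names were converted to IUPAC-condensed notation, and columns mapping to the same glycan were averaged. The binding signal is a within-array Z-score, averaged across arrays of the same protein sequence at different concentrations or buffers and across linkers. Negative Z-scores can be read as non-binding.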
# [2] = target: Fuc(a1-2)Gal(b1-3)GlcNAc
# Outline: as §1
# [3] = target: Fuc(a1-2)Gal(b1-4)GlcNAc(b1-2)Man(a1-3)[Fuc(a1-2)Gal(b1-4)GlcNAc(b1-2)Man(a1-6)]Man(b1-4)GlcNAc(b1-4)[Fuc(a1-6)]GlcNAc
# Outline: as §1
# [4] = target: Fuc(a1-2)Gal6S(b1-4)Glc6S
# Outline: as §1
# [5] = target: Fuc(a1-2)[Gal(a1-3)]Gal(b1-3)GalNAc(b1-3)Gal(a1-4)Gal(b1-4)Glc
# Outline: as §1
# [6] = target: Fuc(a1-2)[Gal(a1-3)]Gal(b1-4)[Fuc(a1-3)]Glc
# Outline: as §1
# [7] = target: Fuc(a1-2)[GalNAc(a1-3)]Gal(b1-3)GlcNAc(b1-2)Man(a1-3)[Fuc(a1-2)[GalNAc(a1-3)]Gal(b1-3)GlcNAc(b1-2)Man(a1-6)]Man(b1-4)GlcNAc(b1-4)[Fuc(a1-6)]GlcNAc
# Outline: as §1
# [8] = target: Fuc(a1-2)[GalNAc(a1-3)]Gal(b1-4)GlcNAc(b1-2)Man
# Outline: as §1
# [9] = target: Fuc(a1-3)[Gal(b1-4)]Glc6S
# Outline: as §1
# [10] = target: Fuc(a1-3)[Gal(b1-4)]GlcNAc(b1-2)Man(a1-3)[Fuc(a1-3)[Gal(b1-4)]GlcNAc(b1-2)Man(a1-6)]Man(b1-4)GlcNAc(b1-4)GlcNAc
# Outline: as §1
# [11] = target: Fuc(a1-3)[Gal(b1-4)]GlcNAc(b1-2)Man(a1-3)[Fuc(a1-3)[Gal(b1-4)]GlcNAc(b1-2)Man(a1-6)]Man(b1-4)GlcNAc(b1-4)[Fuc(a1-6)]GlcNAc
# Outline: as §1
# [12] = target: Gal(a1-3)Gal(b1-4)Glc
# Outline: as §1
# [13] = target: Gal(a1-3)GalNAc
# Outline: as §1
# [14] = target: Gal(a1-4)Gal(b1-4)GlcNAc
# Outline: as §1
# [15] = target: Gal(b1-3)Gal
# Outline: as §1
# [16] = target: Gal(b1-3)GlcNAc(a1-3)Gal(b1-4)GlcNAc
# Outline: as §1
# [17] = target: Gal(b1-3)GlcNAc(b1-2)Man
# Outline: as §1
# [18] = target: Gal(b1-3)GlcNAc(b1-3)GalNAc
# Outline: as §1
# [19] = target: Gal(b1-4)GalNAc(b1-3)[Fuc(a1-2)]Gal(b1-4)GlcNAc
# Outline: as §1
# [20] = target: Gal(b1-4)GlcNAc(b1-2)Man(a1-3)[GlcNAc(b1-4)][Gal(b1-4)GlcNAc(b1-2)Man(a1-6)]Man(b1-4)GlcNAc(b1-4)GlcNAc
# Outline: as §1
# [21] = target: Gal(b1-4)GlcNAc(b1-2)[Gal(b1-4)GlcNAc(b1-6)]Man(a1-6)[Gal(b1-4)GlcNAc(b1-2)Man(a1-3)]Man(b1-4)GlcNAc(b1-4)GlcNAc
# Outline: as §1
# [22] = target: Gal(b1-4)GlcNAc(b1-3)Gal(b1-4)GlcNAc(b1-2)Man(a1-3)[Gal(b1-4)GlcNAc(b1-3)Gal(b1-4)GlcNAc(b1-2)Man(a1-6)]Man(b1-4)GlcNAc(b1-4)GlcNAc
# Outline: as §1
# [23] = target: Gal(b1-6)Gal
# Outline: as §1
# [24] = target: Gal3S6S(b1-4)GlcNAc6S
# Outline: as §1
# [25] = target: Gal4S(b1-4)GlcNAc
# Outline: as §1
# [26] = target: GlcA3S(b1-3)Gal(b1-4)GlcNAc(b1-2)Man
# Outline: as §1
# [27] = target: GlcNAc(b1-3)Gal
# Outline: as §1
# [28] = target: GlcNAc(b1-3)Gal(b1-4)GlcNAc(b1-2)Man(a1-3)[GlcNAc(b1-3)Gal(b1-4)GlcNAc(b1-2)Man(a1-6)]Man(b1-4)GlcNAc(b1-4)[Fuc(a1-6)]GlcNAc
# Outline: as §1
# [29] = target: GlcNAc(b1-3)Gal(b1-4)GlcNAc(b1-2)[GlcNAc(b1-3)Gal(b1-4)GlcNAc(b1-6)]Man(a1-6)[GlcNAc(b1-3)Gal(b1-4)GlcNAc(b1-2)Man(a1-3)]Man(b1-4)GlcNAc(b1-4)GlcNAc
# Outline: as §1
# [30] = target: GlcNAc(b1-3)Man
# Outline: as §1
# [31] = target: GlcNAc(b1-3)[GlcNAc(b1-6)]Gal(b1-4)GlcNAc
# Outline: as §1
# [32] = target: Man(a1-2)Man(a1-2)Man(a1-6)[Man(a1-3)]Man
# Outline: as §1
# [33] = target: Man(a1-3)[Man(a1-6)]Man(a1-6)[Man(a1-3)]Man
# Outline: as §1
# [34] = target: Neu5Ac(a2-3)Gal(b1-3)GlcNAc(b1-3)Gal(b1-4)GlcNAc
# Outline: as §1
# [35] = target: Neu5Ac(a2-3)Gal(b1-3)GlcNAc(b1-4)Gal(b1-4)Glc
# Outline: as §1
# [36] = target: Neu5Ac(a2-3)Gal(b1-3)[Fuc(a1-4)]GlcNAc(b1-3)Gal(b1-4)[Fuc(a1-3)]GlcNAc
# Outline: as §1
# [37] = target: Neu5Ac(a2-3)Gal(b1-4)GlcNAc(b1-3)Gal
# Outline: as §1
# [38] = target: Neu5Ac(a2-3)Gal(b1-4)GlcNAc(b1-3)Gal(b1-4)GlcNAc(b1-3)Gal(b1-4)GlcNAc(b1-2)Man(a1-3)[Neu5Ac(a2-3)Gal(b1-4)GlcNAc(b1-3)Gal(b1-4)GlcNAc(b1-3)Gal(b1-4)GlcNAc(b1-2)Man(a1-6)]GalNAc
# Outline: as §1
# [39] = target: Neu5Ac(a2-3)Gal(b1-4)[Fuc(a1-3)]GlcNAc(b1-6)[Neu5Ac(a2-3)Gal(b1-3)]GalNAc
# Outline: as §1
# [40] = target: Neu5Ac(a2-3)[GalNAc(b1-4)]Gal(b1-4)Glc
# Outline: as §1
# [41] = target: Neu5Ac(a2-6)Gal(b1-4)GlcNAc(b1-3)Gal(b1-4)GlcNAc(b1-6)[Gal(b1-3)]GalNAc
# Outline: as §1
# [42] = target: Neu5Ac(a2-8)Neu5Ac
# Outline: as §1
# [43] = target: Neu5Ac(a2-8)Neu5Ac(a2-3)Gal(b1-3)GalNAc(b1-4)[Neu5Ac(a2-3)]Gal(b1-4)Glc
# Outline: as §1
# [44] = target: Neu5Ac(a2-8)Neu5Ac(a2-8)Neu5Ac(a2-3)Gal(b1-4)Glc
# Outline: as §1
# [45] = target: Neu5Ac(a2-8)Neu5Gc(a2-3)Gal(b1-4)GlcNAc
# Outline: as §1
# [46] = target: Neu5Gc(a2-8)Neu5Ac(a2-3)Gal(b1-4)GlcNAc
# Outline: as §1
binder,measurement,setting,value
"Als1 (Candida albicans), P46590 (protein) KTITGVFDSFNSLTWSNAANYAFKGPGYPTWNAVLGWSLDGTSANPGDTFTLNMPCVFKYTTSQTSVDLTADGVKYATCQFYSGEEFTTFSTLTCTVNDALKSSIKAFGTVTLPIAFNVGGTGSSTDLEDSKCFTAGTNTVTFNDGDKDISIDVEFEKSTVDPSGYLYASRVMPSLNKVTTLFVAPQCENGYTSGTMGFSSSNGDVAIDCSNIHIGITKGLNDWNYPVSSESFSYTKTCTSNGIQIKYQNVPAGYRPFIDAYISATDVNQYTLAYTNDYTCAGSRLQSKPFTLRWTGYKNSDAGSNGIVIVATTRTVTDSTTAVTTLPFNPSVDKTKTIEILQPIPTTTITTSYVGVTTSYLTKTAPIGETATVIVDVPYHTTTTVTSEWTGTITTTTTRTNPTDSIDTVVVQVP",glycan array binding signal (z-score),[1],3.32
same,glycan array binding signal (z-score),[2],-0.524
same,glycan array binding signal (z-score),[3],1.97
same,glycan array binding signal (z-score),[4],-0.25
same,glycan array binding signal (z-score),[5],-0.049
same,glycan array binding signal (z-score),[6],0.021
same,glycan array binding signal (z-score),[7],-0.413
same,glycan array binding signal (z-score),[8],-0.488
same,glycan array binding signal (z-score),[9],3.38
same,glycan array binding signal (z-score),[10],0.227
same,glycan array binding signal (z-score),[11],0.146
same,glycan array binding signal (z-score),[12],-0.664
same,glycan array binding signal (z-score),[13],-0.407
same,glycan array binding signal (z-score),[14],-0.303
same,glycan array binding signal (z-score),[15],-0.458
same,glycan array binding signal (z-score),[16],-0.432
same,glycan array binding signal (z-score),[17],0.092
same,glycan array binding signal (z-score),[18],-0.05
same,glycan array binding signal (z-score),[19],-0.644
same,glycan array binding signal (z-score),[20],8.37
same,glycan array binding signal (z-score),[21],7.7
same,glycan array binding signal (z-score),[22],4.19
same,glycan array binding signal (z-score),[23],-0.739
same,glycan array binding signal (z-score),[24],3.22
same,glycan array binding signal (z-score),[25],0.401
same,glycan array binding signal (z-score),[26],-0.192
same,glycan array binding signal (z-score),[27],4.47
same,glycan array binding signal (z-score),[28],-0.201
same,glycan array binding signal (z-score),[29],4.37
same,glycan array binding signal (z-score),[30],-0.282
same,glycan array binding signal (z-score),[31],-0.361
same,glycan array binding signal (z-score),[32],-0.553
same,glycan array binding signal (z-score),[33],1.09
same,glycan array binding signal (z-score),[34],-0.473
same,glycan array binding signal (z-score),[35],4.25
same,glycan array binding signal (z-score),[36],-0.015
same,glycan array binding signal (z-score),[37],-0.274
same,glycan array binding signal (z-score),[38],3.84
same,glycan array binding signal (z-score),[39],2.16
same,glycan array binding signal (z-score),[40],-0.291
same,glycan array binding signal (z-score),[41],-0.05
same,glycan array binding signal (z-score),[42],-0.045
same,glycan array binding signal (z-score),[43],-0.627
same,glycan array binding signal (z-score),[44],-0.083
same,glycan array binding signal (z-score),[45],-0.049
same,glycan array binding signal (z-score),[46],4.63
